# Source: PubChem BioAssay (National Center for Advancing Translational Sciences (NCATS))
# A selection: hits, their analogues and other compounds. The true share with any hit is near 21%.
# CHX counter: counter-screen for Shiga toxin inhibitors: cycloheximide protein synthesis inhibition. AID 2314. max response, %. 300,000 tested, 12% active. cell reporter, cycloheximide protein synthesis inhibition counterscreen; in the data active = max response mostly above about 13%, no sharp cut-off; inactive = mostly below about 14%; also: read at 38.3 µM for the half of the compounds with a filed dose; 0% is about no effect
# Pf growth 96h: P. falciparum growth inhibition at 96 hours; 320,000 tested, 6.9% active; P. falciparum luciferase reporter growth, 96 h; Potency, µM (highest dose often 28.7 µM), for inactives: at the top dose activity change, negative = inhibition, actives largely listed as inhibitors; AID 504834; also: potency is read from the fitted curve at half-maximal effect; % is scaled to controls: 0 for no effect and ±100 for the full control effect
#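 Cell-based qHTS: luciferase-tagged P. falciparum in erythrocytes (2% hematocrit, 0.05% parasitemia final) incubated with compounds for 96 hours, 37 C, 5% CO2; luciferase detection reagent then added and luminescence measured.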
# NS1 inh: inhibitors of influenza NS1 protein function. Potency, µM (series often up to 46.1 µM), for the others: at the top dose activity, positive = more growth. AID 2326. 270,000 tested, 0.4% active; calls by dose curve; also: potency is read from the fitted curve at half-maximal effect; actives are rising curves; nearly all actives have a fitted effect of over 50% in size
#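 A cell-based growth assay was used: compounds that relieve NS1-induced slow growth of budding yeast raise OD600. Assay medium was yeast nitrogen base with ammonium sulphate and -URA supplement, pH 6.0, with 2% galactose.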
# Shiga toxin inh: Shiga toxin inhibition; Vero cells, Shiga toxin protein synthesis inhibition reporter; inhibition, % at 38.7 µM; 290,000 tested, 9.2% active; AID 2315; in the data active = inhibition mostly above about 28%, no sharp cut-off; inactive = mostly below about 43%; also: 0% is about no effect
# Sm TGR inh: S. mansoni TGR enzyme inhibition; Q962Y6; purified TGR, DTNB reduction, TNB absorbance 405 nm; Potency, µM (titrated, usually from 114 µM), for the others: top-dose activity change, negative = inhibition, actives largely listed as inhibitors; 360,000 tested, 3% active; also: potency is read from the fitted curve at half-maximal effect; % is scaled to controls: 0 for no effect and ±100 for the full control effect; nearly all actives have a fitted effect of over 60% in size
#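 First, TGR (20 nM dispensed) and NADPH were mixed with compound. Second, a 15 min room-temperature incubation followed. Third, further NADPH and then DTNB were added to start the reaction. Finally, TNB absorbance was monitored kinetically.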
# Pf growth 48h: P. falciparum growth inhibition at 48 hours (one generation); P. falciparum luciferase growth in erythrocytes, 48 h; Potency, µM (series often up to 28.7 µM), without a hit: at the top dose activity change, negative = inhibition, most hits filed as inhibitors; 310,000 tested, 5.9% active; AID 504832; also: potency is read from the fitted curve at half-maximal effect; % is scaled to controls: 0 for no effect and ±100 for the full control effect
#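 Read-out is firefly luciferase luminescence from an integrated reporter in P. falciparum, so falling signal marks reduced parasite growth. Infected erythrocytes were at 2% hematocrit and 0.1% parasitemia (final) in Albumax-supplemented RPMI 1640.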
# An asterisk follows results filed as active; ? = inconclusive; / = no result given; ! = a repeat was not active; [ ] = another dose, or the depositor's remark. Unless noted, calls follow the shape of the dose curve; as a rule, active = well fitted curve in the direction sought with a large enough effect; inconclusive = small, poorly fitted or top-dose-only effect, or another doubt; inactive = no such curve, though single readings can be large; an effect the other way counts as inactive or inconclusive.
SMILES,CHX counter,Pf growth 96h,NS1 inh,Shiga toxin inh,Sm TGR inh,Pf growth 48h
C(#Cc1ccccc1)CN1CCOCC1,31*,26%,/,96*,-1%,28%
CN(Cc1ccccc1)C(=O)c1cc2ccccc2o1,12,-7%,-47%,8,12%,/
COc1ccc(-c2cccc(C3CC=CC4C3C(=O)N(Cc3ccccc3)C4c3ccc4ccccc4c3)c2)cc1 (stereo not drawn),6,15µM*,-1%,1,-1%,9.3µM*
Cc1nc2cc(NC(=O)Nc3ccccc3Cl)ccc2n1C,13*,0%,1%,28*,1%,-26%
Cc1ccc(S(=O)(=O)N=Nc2c(O)[nH]c3cc(O)c(C(=O)O)cc23)cc1,/,/,-5%,/,/,/
CCN(C(=O)c1cc2c(=O)oc3ccc(C)cc3c2s1)c1ccccc1C,/,/,/,/,24%,/
CCCN1CNC(=S)N(Cc2ccccc2)C1,-4,?,9%,-9,-4%,-6%
O=C(Nc1ccccn1)c1ccc(Cl)c([N+](=O)[O-])c1,20*,16%,-3%,64*,-1%,26%
COCC(C)NC(=O)CCc1nnc(C2(c3ccc(Cl)cc3)CCC2)o1 (stereo not drawn),30*,-3%,-4%,41*,-8%,14%
Cc1ccc(C(=O)Nc2ccc3c(c2)OCO3)o1,31*,119%,-1%,68*,-10%,90%
COc1cc(CNc2ccc3[nH]c(=O)[nH]c3c2)ccc1OCc1ccc(Cl)cc1,29*,10%,-2%,45*,-27%,2%
COc1ccc(NC(=O)CNc2cc(C)ccc2C)cc1S(=O)(=O)N1CCOCC1,/,15µM*,/,/,-7%,?
COc1ccc(-n2c(SCC(=O)Nc3nc(C)cs3)nnc2-c2ccoc2C)cc1,0,3%,-4%[9.22 µM],13,-31%,5.9µM*
Cc1ccc(S(=O)(=O)NC2CC(C)(C)NC(C)(C)C2)cc1C,-2,?,8%,2,-9%,?
O=C(c1ccc2c(c1)OCO2)N1CCC2(CC1)Oc1ccc(Cl)cc1C(=O)C21CC(c2cccnc2)=NO1 (stereo not drawn),-1,13µM*,12%,-4,-9%,12µM*
O=C(O)c1ccc(NC(=O)c2cn(-c3ccccc3)nc2-c2ccc(Br)cc2)cc1,-6,160%[5.75 µM],-8%,-9,1%,-4%
COCCNC(=O)c1ccc(CSc2nc3ccccc3s2)cc1,43*,-24%,-56%,73*,9%,-19%
Cc1nn(-c2ccc(N3CCCC3)nn2)c(C)c1CCC(=O)N1CCN(c2ccc(F)cc2)CC1,/,/,/,/,4%,/
CCCc1nnc(NC(=O)Nc2ccccc2OC)s1,13,26%,-7%,9,7%,68%
Cc1cc(C(=O)N/N=C/c2ccc[nH]2)no1,20,69%,14%,45,-9%,14%
COc1cc(CNc2ccc3[nH]c(=O)[nH]c3c2)ccc1OCc1ccc(F)cc1Cl,14,19%,3%,31*,?,14%
COc1cccc(CC(NC(C)=O)C(=O)NC2CCN(S(=O)(=O)c3cccc4ccccc34)CC2)c1 (stereo not drawn),-2,12µM*,1%,-14,-16%,/
CCCCCCSc1nnc(-c2cnn(-c3ccccc3)c2-n2cccc2)n1C,7,/,-79%,-25,-18%,-29%
O=C(O)C(Cc1cc(I)c(O)c(I)c1)c1ccccc1 (stereo not drawn),/,?,/,/,/,-4%
O=C(N/N=C/c1cc([N+](=O)[O-])ccc1O)C(O)(c1ccccc1)c1ccccc1,-3,?,-20%,-5,11%,?
SMILES,CHX counter,Pf growth 96h,NS1 inh,Shiga toxin inh,Sm TGR inh,Pf growth 48h
Cc1nc(CCNC(=O)CC2C(=O)NCCN2Cc2ccccc2)sc1C (stereo not drawn),1,?,8%,14,?,20%
CN(C)c1ccc(CNC(=O)C2CCCN(S(=O)(=O)c3ccc4c(c3)oc(=O)n4C)C2)cc1 (stereo not drawn),/,/,/,/,1%,/
CC(C)Sc1ccc(C(=O)Nc2ccc(F)cc2F)cn1,48*,76%,-6%,50*,-1%,42%
CC1(C(=O)N/N=C/c2ccc3c(c2)OCO3)CC1(Br)Br (stereo not drawn),17,5.2µM*,1%,13,3%,11%
CN(C)c1ccc(N=Cc2ccco2)cc1,55*,?,?,99*,32µM*,0.83µM*
CN1CCC2(CC1)NC(=O)c1ccccc1N2,4,96%,0%,1,-7%,-1%
O=C(O)C(F)(F)C(F)(F)C(F)(F)C(F)(F)C(=O)O,/,/,8%,/,/,/
Cc1cccnc1Nc1ncnc(N)c1[N+](=O)[O-],3,?,/,-13,3%,8%
c1coc(-c2ccnc3nc(-n4cccc4)nn23)c1,6,?,/,-6,-14%,10µM*
CCCCNC(=O)Nc1ccccn1,10,/,-18%,31,2%,25%
O=C(NCCC1=CCCCC1)C1CCN(C(=O)N2CCOc3ccccc32)CC1,/,/,/,/,0%,/
S=C(Nc1ccc(Cl)cc1)NC1CC2CCC(C1)N2Cc1ccccc1 (stereo not drawn),0,22%,-8%,-7,-31%,3.3µM*
O=C(O)C1CC=CC2CCN(C3CC3)C(=O)C21 (stereo not drawn),8,/,/,17,/,/
COc1ccc(N2CCN(C(=O)c3cnn(-c4ccc(F)cc4)c3-n3cccc3)CC2)cc1,/,/,/,/,5%,/
COc1ccc(C(=O)OCn2nnc3ccccc3c2=O)cc1[N+](=O)[O-],6,24%,/,12,25%,49%
CNS(=O)(=O)c1cccc(C(=O)OC2CCOC2=O)c1 (stereo not drawn),3,34%,14%,-6,5%,0%
O=C(c1cc(C2CC2)nn1-c1ccccc1)N1CCN(S(=O)(=O)c2cccc(F)c2)CC1,/,?,/,/,3%,8.3µM*
NC(=S)N/N=C/c1ccc(-c2ccc(Cl)c(Cl)c2)o1,20*,/,-52%,33,-34%,/
CC(=O)c1ccc(NS(=O)(=O)c2cccc(C)c2)cc1,36*,/,11%,89*,0%,41%
CCOC(=O)C1CCCN(C2CC(=O)N(c3ccc(C)cc3)C2=O)C1 (stereo not drawn),-2,6%,-52%,-16,?,/
COc1cccc(Nc2ccc3cc(S(=O)(=O)N4CCC(C)CC4)ccc3n2)c1,/,/,/,/,8%,/
CC(Oc1ccc2c(-c3ccccc3)cc(=O)oc2c1)C(=O)NCC1CCC(C(=O)O)CC1 (stereo not drawn),-4,3.3µM*,4%,12,1%,5.2µM*!
Cc1ccccc1NC(=O)CSc1cn(CC(=O)N2CCCC2)c2ccccc12,/,/,/,/,-1%,/
COc1ccc(S(=O)(=O)N(CCCN2CCCC2=O)Cc2cc3c(C)cc(C)cc3[nH]c2=O)cc1,15,-18%,-10%,-12,-14%,9.3µM*
CCC(=O)NC(c1cc(Cl)c2cccnc2c1O)C1CC1 (stereo not drawn),/,2.9µM*,/,/,-22%,3.7µM*
